Compound activity as filed in PubChem BioAssay.
TDP1 cell noCPT – qHTS for Inhibitors of human tyrosyl-DNA phosphodiesterase 1 (TDP1): qHTS in cells in absence of CPT | DT40 Tdp1-/- hTDP1 cells, no CPT, ATP luminescence, 48 h | 420,000 compounds, 15% hits | Potency, µM (series often up to 46.2 µM), inactives show top-dose activity change, negative = growth inhibition, usual class: inhibitors; note: potency is the fitted concentration of half-maximal effect; nearly all actives have a fitted effect of over 55% in size
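Growth of hTDP1-complemented DT40 Tdp1-knockout cells is measured by ATP luminescence after at least 48 hr compound exposure at 37 °C, with DMSO substituting for the 20 nM CPT used in the parallel screen.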
HT1080-NT tox – kills 2HG-producing HT-1080-NT fibrosarcoma cells. Potency, µM (titrated, usually from 46.1 µM), inactives show top-dose activity, negative = less viability, actives largely listed as cytotoxic. HT-1080-NT fibrosarcoma viability, CellTiter-Glo ATP luminescence, 48 h. 360,000 compounds, 1.6% hits;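 note: NT is the 2HG producing partner of a matched IDH1 knockdown line; potency is the fitted concentration of half-maximal effect; 0% = DMSO-treated cells and -100% = media-only wells without cells; nearly all actives have a fitted effect of over 55% in size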
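Viability of the 2HG-overproducing fibrosarcoma line after 48 hours of compound exposure at 37 degrees C was determined by luminescence with CellTiter-Glo, and concentration-effect curves were then fitted and categorized.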
IL-1B inflam inh – inhibitors of inflammasome signaling (IL-1 beta secretion); THP-1 LPS/ATP IL-1B secretion, AlphaLISA, 16 h; stronger effect = lower value; AID 743279; 360,000 compounds, 4.7% hits; activity change, % at 57.5 µM; in the data active = activity change below about -50%; inconclusive = mostly about -30% to -49%
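Secreted IL-1B measured by AlphaLISA bead assay after 16 h compound exposure of THP-1 cells; compounds (final up to 57.5 uM) added 1 h before LPS (250 ng/mL) and ATP (1.25 mM) stimulation; lower signal means less secretion.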
HT1080 IDH1KD tx – toxicity to HT-1080 IDH1 knockdown cells (counter line); HT-1080 IDH1 knockdown viability, ATP luminescence, 48 h; Potency, µM (titrated, usually from 46.1 µM), without a hit: top-dose activity, negative = toxicity, hits mostly cytotoxic; 360,000 compounds, 2% hits; AID 686971;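 note: potency is the fitted concentration of half-maximal effect; 0% = DMSO wells and -100% = cell-free medium wells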
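Luminescent ATP read-out (CellTiter-Glo, 10 min at room temperature) after 48 h compound exposure at 37 °C gave viability of IDH1-knockdown HT-1080 cells. Activity was normalised to DMSO and cell-free wells, then fitted as concentration-response curves.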
TDP1 cell CPT – growth inhibition of DT40 Tdp1-/-;hTDP1 cells with camptothecin (screen for TDP1 inhibitors) | chicken DT40 Tdp1-/-;hTDP1 cells + 20 nM CPT, ATP luminescence, 48 h | Potency, µM (highest dose often 46.2 µM), without a hit: at the highest dose activity change, negative = growth inhibition, hits mostly inhibitors | 420,000 compounds, 12% hits | AID 686979; note: potency is the fitted concentration of half-maximal effect; nearly all actives have a fitted effect of over 55% in size
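Chicken DT40 Tdp1-/- cells complemented with human TDP1, 400 cells/well, exposed to compounds plus 20 nM camptothecin for at least 48 h at 37 C; viability read as ATP content by CellTiter-Glo luminescence.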
Starred values were filed as active, the others as inactive; ? = inconclusive; . = not tested or not shown; [ ] = dose if it differs, or a comment. Hits are enriched below; roughly 19% of the tested compounds scored in any of these assays. Unless noted, calls come from the whole dose curve; as a rule, active = well fitted curve in the direction sought with a large enough effect; inconclusive = small, poorly fitted or top-dose-only effect, or another doubt; inactive = no such curve, though single readings can be large; an effect the other way counts as inactive or inconclusive. Unless noted, % is set by controls: 0 for no effect and ±100 for the full control effect.

SMILES	TDP1 cell noCPT	HT1080-NT tox	IL-1B inflam inh	HT1080 IDH1KD tx	TDP1 cell CPT
CCCC(=O)NC(C)c1nc2ccccc2n1Cc1ccccc1 (centres undefined)	?	.	.	.	-17%
CC1(C)CC(=O)c2cn3nc(C(F)(F)F)nc3nc2C1	-5%	11%	19	4%	-2%
CC(C)(C)C1CCc2c(sc(NC(=O)c3cccc(Cl)c3)c2C(N)=O)C1 (centres undefined)	-1%	.	.	.	-3%
O=[N+]([O-])c1ccc(N=Cc2sc3ccccc3c2O)cc1	-15%	17%	7	-3%	8%
CCCNc1ccc(-c2nc(-c3ccccn3)no2)cc1[N+](=O)[O-]	-16%	.	.	.	-5%
OCCNCc1cccc(OCc2ccc(Cl)cc2)c1	?	?	-56*	?	?
CCOc1ccc(NC(=O)c2ccc3nc(C(C)C)oc3c2)cc1	16µM*	.	.	.	21µM*
COc1ccc(N=c2oc3c(OC)cccc3cc2C(=O)NCc2ccco2)c(OC)c1	13µM*	1%	-22	1%	?
CC(=O)N1CC(C)Sc2ccc(S(=O)(=O)NCc3ccc(Cl)cc3)cc21 (centres undefined)	?	-10%	0	-9%	?
COc1ccc(NC(=O)CN2CCN(CC(=O)Nc3ccccc3Cl)CC2)cc1Cl	12µM*	-1%	-51*	-1%	15µM*
CCc1nc(C)cn1S(=O)(=O)c1ccc(Br)cc1	?	-2%	-7	-3%	?
Cc1ccc(NC(=O)C2SC(=Nc3ccccc3)C(C(=O)Nc3ccc(Cl)cc3)=C2N)cc1 (centres undefined)	18µM*	-22%	-16	-26%	6.5µM*
COc1cccc(CSc2nc3sc(C)c(C)c3c(=O)n2Cc2ccco2)c1	?	-23%	14	-25%	-27%
COc1ccc(-n2c(=O)c3c(C)c(C)sc3n(Cc3ccc(F)cc3)c2=O)c(OC)c1	13µM*	0%	-9	-1%	3%
Cc1c(Cl)c([N+](=O)[O-])nn1CCCC(=O)Nc1sc2c(c1C#N)CCC2	-23%	14%	29	0%	-22%
CC(=O)OC1CC2C(C)(C)C=CC(=O)[C@@]2(C)C2CC[C@@]3(C)C(c4ccoc4)OC(=O)C4OC43[C@]12C (some centres undefined)	-9%	.	.	.	-4%
O=C(NCCc1csc(-c2ccc(F)cc2)n1)c1ccc(Br)o1	?	.	.	.	23µM*
CCN=C(NCC)SC1CC(=O)N(CCc2ccccc2)C1=O (centres undefined)	-16%	-4%	.	5%	2%
Cc1cc(N2CCOCC2)nc(N2CCOCC2)n1	-6%	9%	12	14%	-2%
COc1ccc(NC(=O)c2oc3ccccc3c2NC(=O)Cc2coc3ccc(C)cc23)cc1	?	.	.	.	-24%
OCc1nc2ccccc2n1CC(O)Cn1ccc2ccccc21 (centres undefined)	13µM*	-20%	-5	-8%[9.24 µM]	16µM*
COc1ccc(C(=O)Nc2ccc(-c3cc4ccccc4oc3=O)c(C)c2)cc1OC	16µM*	.	.	.	18µM*
CC1(c2ccc3ccccc3c2)NC(=O)N(CC(=O)N2CCN(Cc3ccccc3)CC2)C1=O (centres undefined)	4.6µM*	5.8µM*	?	-17%	8.2µM*
Cc1ccccc1-n1c(=O)c2c3c(sc2n2cnnc12)CCCC3	16µM*	.	.	.	15µM*
Cc1oc(-c2cccs2)nc1CN1CCN(CC(C)C)C(CCO)C1 (centres undefined)	?	-3%	16	3%	?
SMILES	TDP1 cell noCPT	HT1080-NT tox	IL-1B inflam inh	HT1080 IDH1KD tx	TDP1 cell CPT
O=C(NCCCCc1ccccc1)c1ccccc1Cl	2%	13%	?	10%	8%
CCOC(=O)c1cccc(NC(=O)c2ccc3nc(Cc4ccccc4)oc3c2)c1	16µM*	.	.	.	23µM*
CN(C)/N=C/C=C1\CCC/C(=C\c2ccc(F)c(F)c2)C1=O	26µM*	-23%	-106*	0%	?
COc1ccc(CCNC(=O)CCCn2c(=O)c3cccn3c3ccccc32)cc1OC	13µM*	.	.	.	16µM*
COc1cccc(-c2ccc(NC(=O)C3CCCN(CCCn4nc(C)cc4C)C3)cc2)c1 (centres undefined)	?	?	-4	?	18µM*
C[C@H](CO)N1C[C@H](C)[C@H](CN(C)C(=O)c2cc(-c3ccccc3)on2)OCc2cnnn2CCCC1=O	-20%	3%	-1	-2%	4%
C[C@H]1CN([C@@H](C)CO)C(=O)CCCn2nncc2CO[C@@H]1CN(C)C(=O)Cc1ccccc1	?	-17%	15	-5%	-6%
CC(N)c1csc(Nc2ccc(C(=O)NCCO)cc2)n1 (centres undefined)	-10%	?	12	19%	-2%
CCCCCCCCN1C(=O)[C@H](CC(=O)NCCCCc2ccccc2)C[C@@]2(C(=O)OC)CC(C)(C)CC=C12	21µM*	-13%	16	?	16µM*
CC(=O)OCC=C1CCC2C3CCC4=CC(=O)CCC4(C)C3C(O)CC12C (centres undefined)	12µM*	3%	-7	-4%	12µM*
COc1ccc(C(=O)c2cn(Cc3ccccc3F)c3ccc(F)cc3c2=O)cc1	21µM*	.	.	.	?
CCn1ncc(C2=NOC(C(=O)Nc3cccc(C(C)=O)c3)C2)c1C (centres undefined)	21µM*	0%	-14	-23%	?
CC1(C)CC2(OC2c2ccccc2[N+](=O)[O-])C(=O)c2ccccc21 (centres undefined)	18µM*	-12%	3	-12%	16µM*
COc1ccc(C2=C(Nc3ccc(F)cc3)c3ccccc3C2=O)cc1	?	-13%	-20	-20%	?
Cc1cccc(C)c1NC(=O)C(=O)NCC1CCCN1S(=O)(=O)c1cccs1 (centres undefined)	12µM*	1%	27	0%	?
OCCNc1nc2ccccc2n1CCN1CCCCC1	2%	3%	-7	21%	-13%
CCCCCCCCCCCCCCCC(=O)OC[C@@H](NC(=O)C(Cl)Cl)[C@H](O)c1ccc([N+](=O)[O-])cc1	5%	.	.	.	-2%
O=C(CNC(=O)c1cc(Cl)cc([N+](=O)[O-])c1)OCC(=O)N1CCCCC1	0%	-1%	-74*	-8%	-18%
CN1C(=O)C(C)(C)c2cc(S(=O)(=O)N3CCCC3C(=O)NCc3ccccc3Cl)ccc21 (centres undefined)	-26%	-1%	8	-3%	?
O=C(CN1C(=O)COc2ccccc21)NC1CCCC1	-19%	15%	1	4%	-9%
CC1CCCN(S(=O)(=O)c2ccc(C(=O)Nc3ccccc3-c3nc4ccccc4[nH]3)cc2)C1 (centres undefined)	10µM*	10%	20	9%	18µM*
